Reference: PubChem BioAssay (NCATS)
Results filed as inconclusive are left out. Entries that show only a call come without a potency. Unmarked numbers belong to inactive results. Activity calls are given as the source filed them. Calls come from the whole dose curve; as a rule, active = well fitted inhibition curve with a large enough effect; inconclusive = small, poorly fitted or top-dose-only effect; inactive = no such curve, though single readings can be large or run the other way.

How the values were obtained:
[1] = system: Zika virus NS2B-NS3 protease (unlinked complex); assay: Primary screen GU Rhodamine qHTS for Zika virus inhibitors: Unlinked NS2B-NS3 protease assay (AID 1347159); note: nearly all actives have a fitted effect of over 60% in size; note: potency is the fitted concentration of half-maximal effect
How it was run: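 Unlinked NS2B/NS3, 25 nM; Rhod110 peptide, 1.5 microM; compounds, up to 114 microM. Reaction run 15 min at RT in 10 mM Tris-HCl pH 8.0, 0.01% Tween 20; kinetic fluorescence change fitted with a 4-parameter Hill model.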

[2] = system: Zika virus NS2B-NS3 protease (linked construct); assay: Primary screen NINDS Rhodamine qHTS for Zika virus inhibitors (AID 1347160); note: nearly all actives have a fitted effect of over 55% in size
How it was run: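 Single-chain NS2B-NS3 protease, 25 nM, pH 8.0; compounds preincubated 15 min. Activity: Rhodamine110 release from 1.5 microM substrate over 15 min, room temperature, data fitted to 4-parameter Hill.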

Row | Structure (SMILES) | Potency [1] | Potency [2] | activity change, negative = inhibition [1] | activity change, negative = inhibition [2]
1 | O=C(/C=C/c1ccccc1O)O[C@@H]1O[C@H](CO)[C@@H](O)[C@H](O)[C@H]1O | inactive | inactive |  | 
2 | Cc1c[nH]c2ncnc(N3CCC(CN)(C(=O)Nc4cccc(OC(=O)N(C)C)c4)CC3)c12 | inactive | inactive |  | 
3 | O=C(N[C@@H]1CCCc2c1cnn2-c1ccc(F)cc1F)c1ccccn1 | inactive | inactive |  | 
4 | CCN1CCN(Cc2ccc(NC(=O)c3ccc(C)c(Oc4ncnc5[nH]c(C)cc45)c3)cc2C(F)(F)F)CC1 | inactive | inactive |  | 
5 | C/C1=C\CCC2=CC(OC2=O)C(C)(C)/C=C/C1=O (stereo unspecified) | inactive | inactive |  | 
6 | COc1cc(-c2cn(C3CCc4c(F)cccc4N(CC(F)(F)F)C3=O)nn2)ccc1-n1cnc(C)c1 (stereo unspecified) | inactive | inactive |  | 
7 | COc1cc(C(C)C)c(Oc2cnc(N)nc2N)cc1I | inactive | inactive |  | 
8 | O=C(Nc1ccc(CN2CCOCC2)cc1)c1ccc(-c2cccc(Cl)c2)o1 | inactive | inactive |  | 
9 | CCCCOC(=O)NS(=O)(=O)c1sc(CC(C)C)cc1-c1ccc(Cn2ccnc2)cc1 | 31.6 µM (active) | inactive |  | 
10 | O=C(NCCCNC(=O)c1ccc[nH]c1=O)c1cc(-c2ccccc2)on1 | inactive | inactive |  | 
11 | C=C1C(OC2OC(CO)C(O)C(O)C2O)CC2C(C)(C)C(O)CCC2(C)C1CC/C(C)=C\COC(=O)CC(=O)O (stereo unspecified) | inactive | inactive |  | 
12 | CC(C)c1cc2c(N3CCN(C4=NCC(C)(C)S4)CC3)ncnc2s1 | inactive | inactive |  | 
13 | CCO[C@H]1CN(C2CCC(O)(c3ccc4c(c3)OCO4)CC2)C[C@@H]1NC(=O)CNC(=O)c1cccc(C(F)(F)F)c1 (stereo partly specified) | inactive | inactive |  | 
14 | CC(=O)OC1C(O)CC2(C)C(CCC3(C)C2CC=C2C4C5(CCC(CO[C@@H]6O[C@H](CO)[C@@H](O)[C@H](O)[C@H]6O)(OC5=O)C4(C)O)C(O)CC23C)C1(C)C (stereo partly specified) | inactive | inactive |  | 
15 | N#Cc1ccc(COc2ccc(-c3cccc4nc(NC(=O)C5CC5)nn34)cc2)cn1 | inactive | inactive |  | 
16 | Cc1cc2occ(CN(C)CCN(C)Cc3cn(-c4cccc(C(F)(F)F)c4)c4ccccc34)c(=O)c2cc1C | inactive | inactive |  | 
17 | CN1CCN(C2CCN(C(=O)Nc3cc(Oc4ccc(NC(=O)C5(C(=O)Nc6ccc(F)cc6)CC5)c(F)c4)ccn3)CC2)CC1 | inactive | inactive |  | 
18 | CO[C@H]1C[C@@H]2CC[C@@H](C)[C@@](O)(O2)C(=O)C(=O)N2CCCC[C@H]2C(=O)O[C@H]([C@@H](C)C[C@@H]2CC[C@@H](O)[C@H](OC)C2)CC(=O)[C@H](C)/C=C(\C)[C@@H](O)[C@@H](OC)C(=O)[C@H](C)C[C@H](C)/C=C/C=C/C=C/1C | inactive | inactive |  | 
19 | C=C1C(=O)OC2CC(C)C(CCC(C)=O)=CCC12 (stereo unspecified) | inactive | inactive |  | 
20 | C=C(COC(=O)C(O)C(O)CN)C12OC1C1(C)C(=CC2=O)C(O)C(O)CC1C (stereo unspecified) | inactive | inactive |  | 
21 | OC1C=C2C3CN(Cc4cc5c(cc43)OCO5)C2CC1O (stereo unspecified) | inactive | inactive |  | 
22 | Nc1nc(Nc2ccc3c(c2)CCC(N2CCCC2)CC3)nn1-c1cc2c(nn1)-c1ccccc1CCC2 (stereo unspecified) | 50.1 µM (active) | inactive |  | 
23 | CCN1C(C)(C)CC(Oc2ccc(C(=O)Nc3ccc(NC(=O)Nc4cc(C(C)(C)C)on4)cc3)nc2)CC1(C)C | inactive | inactive |  | 

Row | Structure (SMILES) | Potency [1] | Potency [2] | activity change, negative = inhibition [1] | activity change, negative = inhibition [2]
24 | CC(C)=CCCC1(C)/C=C/C(OC(=O)C=C(C)C)C(C)(O)/C=C/C(=O)/C(CO)=C\C1 (stereo unspecified) | inactive | inactive |  | 
25 | Nc1nc2c(ncn2C2OC3COP(=O)(O)OC3C2O)c(=O)[nH]1 (stereo unspecified) | inactive | inactive |  | 
26 | COc1cccc(OCCCN)c1-c1cc(Nc2cnc(C#N)cn2)n[nH]1 | inactive | inactive |  | 
27 | COc1ccc2c(c1O[C@H]1CCNC1)CCC2 | inactive | inactive |  | 
28 | COc1cc(OC)c2c(=O)[nH]c(-c3cc(C)c(OCCO)c(C)c3)nc2c1 | inactive | inactive |  | 
29 | FC(F)(F)c1ccc(/C=C/c2nc(COc3ccc(CCCCn4ccnn4)cc3)co2)cc1 | inactive | inactive |  | 
30 | CC(C)(F)CC(NC(c1ccc(-c2ccc(S(C)(=O)=O)cc2)cc1)C(F)(F)F)C(=O)NC1(C#N)CC1 (stereo unspecified) | inactive | inactive |  | 
31 | Fc1ccc(-c2cncc(CN3CCN(c4cccc5c4OCCO5)CC3)c2)cc1 | inactive | inactive |  | 
32 | NC(=O)CCCSc1nc(N)nc(-c2c(Cl)cc3c4c(cccc24)COC3)n1 | inactive | inactive |  | 
33 | O=C(C1CCCCC1)N(CCN1CCN(c2ccccc2O)CC1)c1ccccn1 | inactive | inactive |  | 
34 | COc1ccc(Sc2ccc(NC(=O)c3ccccc3Cl)cc2C#N)cc1 | inactive | inactive |  | 
35 | CN[C@@H]1[C@H](O[C@H]2[C@H](O[C@@H]3[C@@H](O)[C@H](O)[C@@H](N=C(N)N)[C@H](O)[C@H]3N=C(N)N)O[C@@H](C)[C@]2(O)CO)O[C@@H](CO)[C@H](O)[C@H]1O | inactive | inactive |  | 
36 | Nc1nc2c(cnn2CCCc2ccc(O)cc2)c2nc(-c3ccco3)nn12 | inactive | inactive |  | 
37 | CC(=O)CC(=O)Nc1ccc(Cl)c(C(F)(F)F)c1 | inactive | inactive |  | 
38 | C[C@H]1[C@H](/C=C/c2ccc(-c3ccccc3C#N)cn2)[C@@H]2[C@@H](C)OC(=O)[C@@H]2C[C@@H]1C | inactive | inactive |  | 
39 | COC(=O)C1=CO[C@@H](O[C@@H]2O[C@H](CO)[C@@H](O)[C@H](O)[C@H]2O)[C@H]2[C@@H]1C=C[C@]21C=C([C@H](C)OC(=O)/C=C/c2ccc(O)cc2)C(=O)O1 | inactive | inactive |  | 
40 | Oc1ccc(-c2cnc3ccc(NCc4ccco4)nn23)cc1 | inactive | inactive |  | 
41 | CC1CCC(=O)CC(SCC(O)C(=O)O)CCC(=O)O1 (stereo unspecified) | inactive | inactive |  | 
42 | Clc1ccc(Cn2c(Cc3ccccc3)nc3ccccc32)cc1 | inactive | inactive |  | 
43 | COc1ccccc1S(=O)(=O)Nc1ccc2c(c1)CN(C)C(=O)N2 | inactive | inactive |  | 
44 | CN1CCN(c2ccc(OC(F)(F)F)c(Nc3ncc4c(n3)-c3c(c(C(N)=O)nn3CCO)CC4)c2)CC1 | inactive | inactive |  | 
45 | Cn1c(=O)c2c(ncn2Cc2ccc(C(C)(C)C)cc2)n(C)c1=O | inactive | inactive |  | 
46 | NCC1CCN(c2nccc(-c3ccc4ccccc4c3)n2)CC1 | inactive | inactive |  | 

Row | Structure (SMILES) | Potency [1] | Potency [2] | activity change, negative = inhibition [1] | activity change, negative = inhibition [2]
47 | C[C@@H]1C[C@H]2O[C@@]3(O[C@@H]2C(C)(C)O)C(O)[C@@]2(C)C4CCC5C(C)(C)[C@@H](O[C@H]6OC[C@H](O)[C@@H](O)[C@@H]6O)CC[C@@]56C[C@@]46CC[C@]2(C)C13 (stereo partly specified) | inactive | inactive |  | 
48 | CCC(C)CC(=O)OC1C(=O)C(CO)=CC(O)C1C(C)C (stereo unspecified) | inactive | inactive |  | 
49 | CCn1c(=O)c(-c2ccc(Cl)cc2Cl)cc2cnc(Nc3ccc(N4CCNCC4)c(F)c3)nc21 | inactive | inactive |  | 
50 | CC(C)S(=O)(=O)NC[C@H](C)c1ccc(-c2ccc(CCNS(C)(=O)=O)cc2)cc1 | inactive | inactive |  | 
51 | Cn1c(=O)c(F)c(Nc2ccc(I)cc2F)c2c(=O)n(CC(O)CO)cnc21 (stereo unspecified) | inactive | inactive |  | 
52 | Cc1cc2c(c(=O)o1)C=C1CC[C@H]([C@H](C)Cn3cnc(=N)c4[nH]cnc43)C[C@@H]1O2 | inactive | inactive |  | 
53 | N#Cc1ccc(O[C@@H]2c3ccccc3C[C@H]2N2CCC[C@@H](N)C2)c(Cl)c1 | inactive | inactive |  | 
54 | O=C(O)C1=CO[C@@H](O[C@@H]2O[C@H](CO)[C@@H](O)[C@H](O)[C@H]2O)[C@@H]2C(CO)=CC[C@H]12 | inactive | inactive |  | 
55 | C[C@@H]1O[C@@H](O[C@H]2[C@H](OC(=O)[C@]34CCC(C)(C)C[C@H]3C3=CCC5[C@@]6(C)C[C@H](O)[C@H](O[C@@H]7O[C@H](CO)[C@@H](O)[C@H](O)[C@H]7O)[C@](CO)(C(=O)O)C6CC[C@@]5(C)[C@]3(C)C[C@H]4O)OC[C@H](O)[C@@H]2O)[C@H](O)[C@H](O)[C@H]1O[C@@H]1OC[C@@H](O)[C@H](O[C@@H]2OC[C@](O)(CO)[C@H]2O)[C@H]1O (stereo partly specified) |  |  | 10.7% [at 19.1 µM] | 31.9% [at 10.7 µM]
56 | CCCCc1c(-c2ccc(OC)cc2)[nH]c2nccnc12 | inactive | inactive |  | 
57 | COC(=O)C[C@H]1C(C)(C)[C@H](OC(=O)c2ccccc2)C2CC3=C4CC(=O)O[C@@H](c5ccoc5)[C@]4(C)CCC3[C@@]1(C)C2=O (stereo partly specified) | inactive | inactive |  | 
58 | NC(=O)C1=CC2C3C=CC2C(OC3=O)O1 (stereo unspecified) | inactive | inactive |  | 
59 | Cc1ccc(-c2ncccn2)c(C(=O)N2C[C@H](COc3ccc(F)cn3)CC[C@H]2C)c1 | inactive | inactive |  | 
60 | COc1ccc(S(=O)(=O)n2cnc3cc(C)c(C)cc32)cc1 | inactive | inactive |  | 
61 | CC1(CO)CC(O)[C@]2(C(=O)O)CCC34CC3(C=CC3[C@]5(C)C(CC[C@]34C)C(C)(CO)[C@@H](O)[C@H](O)[C@@H]5O)C2C1 (stereo partly specified) | inactive | inactive |  | 
62 | COC1CC(=O)C23C(=O)NC(CC(C)C)C2C(C)C(C)=CC3/C=C(\C)CCCC1O (stereo unspecified) | inactive | inactive |  | 
63 | C=C1C(=O)OC2/C=C(\CO)CC/C=C(\C=O)C(OC)C(OC(=O)C(C)CC)C12 (stereo unspecified) | inactive | inactive |  | 
64 | COc1ccccc1OCCN1CC(COc2cccc3[nH]c4ccccc4c23)OCC1=O (stereo unspecified) | inactive | inactive |  | 
65 | Cc1cc(N2CCN(C(=O)Oc3ccc(-c4ccccc4)cn3)CC2)c2ccccc2n1 | inactive | inactive |  | 
66 | O=C(NCCN1CCN(c2cccc3c2OCCO3)CC1)c1ccc(F)cc1 | inactive | inactive |  | 
67 | CCCC(=O)C1(c2ccccc2)CCN(C(=O)[C@@H](Cc2ccc(OC)cc2)NC(=O)[C@@H](N)Cc2cncn2C)CC1 | inactive | inactive |  | 
68 | CC1(C)CC[C@]23CO[C@@]4(CCC5[C@@]6(C)CC[C@H](O[C@@H]7OC[C@H](O[C@@H]8O[C@H](CO)[C@@H](O)[C@H](O)[C@H]8O[C@@H]8OC[C@@H](O)[C@H](O)[C@H]8O)[C@H](O)[C@H]7O)[C@@](C)(CO)C6CC[C@@]5(C)[C@]4(C)CC2=O)[C@@H]3C1 (stereo partly specified) | inactive | inactive |  | 
